# The list is not random: actives were taken first. Their share in the collection is about 5.7%.
# IL1B secr inh – inflammasome signaling inhibition, IL-1 beta readout; THP-1 LPS/ATP IL-1B secretion, AlphaLISA, 16 h; stronger effect = lower value; activity change, % at 57.5 µM; hit rate 4.7% among 360,000; in the data active means activity change below about -50%; inconclusive means mostly about -30% to -49%; further: on the % scale 0 is the no-effect control and ±100 the full control effect
#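 THP-1 cells pretreated 1 hr with compounds (up to 57.5 uM final), then stimulated with LPS (250 ng/mL final) plus ATP (1.25 mM final); secreted IL-1B measured by AlphaLISA after 16 hr, decreased signal indicating inhibition.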
# ATXN viability – cell viability loss in ATXN counter-screen | hit rate 0.49% among 400,000 | AID 651635 | Potency, µM (series often up to 56.7 µM), hits mostly cytotoxic | S2 cells (HEK-293 line with an ATXN2-luciferase reporter) viability, CellTiter-Fluor protease fluorescence, 24 h; further: potency means the concentration at half of the fitted maximal effect; nearly all actives have a fitted effect of over 40% in size
# ATXN2 expr inh – ATXN2 expression inhibition | hit rate 0.72% among 360,000 | Potency, µM (series often up to 57 µM), for inactives: top-dose activity change, negative = inhibition, hits mostly inhibitors | HEK-293 ATXN2-luciferase reporter, luminescence, 24 h | AID 1745845; further: potency means the concentration at half of the fitted maximal effect; on the % scale 0 is the no-effect control and ±100 the full control effect; nearly all actives have a fitted effect of over 55% in size
#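 qHTS (up to 57 uM final) was run with 24 h compound exposure of reporter cells at 37 °C. Each well was multiplexed: SteadyGlo luminescence measured ATXN2-luciferase expression after a fluorogenic Gly-Phe-AFC viability readout (25 uM final).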
# HepG2 tox – HepG2 cytotoxicity, counter-screen for TGF-b inhibitors | HepG2 CAGA-GFP viability, ATP luminescence, 18 h | Potency, µM (series often up to 46.1 µM), for inactives: top-dose activity change, negative = cytotoxicity, usual class: cytotoxic | hit rate 0.76% among 410,000 | AID 588856; further: potency means the concentration at half of the fitted maximal effect
#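 CellTiter-Glo luminescence gave cytotoxicity after 18 hours at 37 degrees C. The cells were HepG2 CAGA-GFP in 1% FBS DMEM, stimulated with 500 pg/mL TGF-beta after compound addition. %Activity was normalised to no-cell wells (complete cell-killing) and DMSO (no toxicity), and curves were fitted and classified.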
# TGFb SMAD3 inh – inhibitors of TGF-b signaling; HepG2 CAGA-GFP TGF-b/SMAD3 reporter, GFP fluorescence, 18 h; TGF-beta stimulated, 500 pg/mL final; Potency, µM (top dose mostly 46.1 µM), for the others: at the highest dose activity, negative = inhibition, most hits filed as inhibitors; hit rate 1.2% among 410,000; further: potency means the concentration at half of the fitted maximal effect; on the % scale 0 is the no-effect control and ±100 the full control effect; nearly all actives have a fitted effect of over 65% in size
#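 HEPG2 CAGA-GFP cells (1000/well, DMEM with 1% FBS) were pre-incubated 2 h at 37 degrees C, given compound by pin tool, then stimulated with TGF-beta at 500 pg/mL final for 18 h before per-cell GFP fluorescence imaging.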
# * = called active by the depositor; i = inactive; ? = inconclusive; nt = no result given; ! = a repeat was not active; [ ] = dose if it differs, or a comment. Unless noted, the call rests on the fitted dose curve; in most records, active means well fitted curve in the direction sought with a large enough effect; inconclusive means small, poorly fitted or top-dose-only effect, or another doubt; inactive means no such curve, though single readings can be large; an effect the other way counts as inactive or inconclusive.
SMILES,IL1B secr inh,ATXN viability,ATXN2 expr inh,HepG2 tox,TGFb SMAD3 inh
COc1ccc(O)c(CN2CCCC(C(=O)Nc3cccc(-n4cccn4)c3)C2)c1 (stereo unspecified),-6,i,-11%,-27%,-15%
CCOC(=O)c1sc(NC(=O)c2ccc(C)o2)nc1C,25,i,8%,5µM*,?
CCCNC[C@H](O)COc1ccccc1C(=O)CCc1ccccc1,nt,i,nt,nt,nt
OCCNc1nc(Nc2ccccc2)nc2ccccc12,nt,i,-12%,-5%,?
CCOC(=O)N1CCN(C(=O)CN2C(=O)/C(=C\c3cccc(OC)c3)SC2=S)CC1,nt,nt,nt,24%,25%
COc1ccc(-c2cccc3c2OC(CNC(=O)c2ccc4c(c2)OCO4)C3)nn1 (stereo unspecified),nt,i,nt,nt,nt
Cc1ccc(Nc2nc(Nc3ccc(Cl)cc3)nc(N3CCOCC3)n2)cc1,nt,nt,nt,-28%,6%
C(=C\c1cnc2ccccc2n1)/c1ccc2c(c1)OCO2,nt,nt,nt,-35%,4%
COc1ccc(N2CCN(CCCNC(=O)c3nnc(Cc4ccc(F)cc4)o3)CC2)cc1,nt,i,-17%,-22%,7%
CSc1nccc(-c2cc(Cl)c3c(c2)CC(CNC(=O)c2ccc(C)nc2)O3)n1 (stereo unspecified),nt,i,nt,nt,nt
COc1ccc(Cl)cc1NC(=O)CSc1nc(-c2ccco2)cc(C(F)(F)F)n1,nt,nt,nt,-7%,?
O=C1OCCC1Sc1nnc(-c2ccccc2Br)n1Cc1ccccc1 (stereo unspecified),-54*,i,7%,0%,-6%
Cc1cc(SCC(=O)Nc2ccccc2)n2ncc(-c3ccccc3)c2n1,-55*,i,nt,-88%,?
CN1C2CCC1CC(NS(=O)(=O)c1cccc(C(F)(F)F)c1)C2 (stereo unspecified),-76*,i,-14%,19%,12%
COc1ccc(-c2nc3ccccc3o2)cc1NC(=O)COc1ccc(C)cc1,nt,nt,nt,0%,-7%
Cc1ccc(C2Oc3ccccc3C3=C2C(c2cccs2)n2ncnc2N3)cc1 (stereo unspecified),22,i,-23%,-24%,0%
COc1ccc(S(=O)(=O)N2CCCCC2)cc1NC(=O)CN(C)C1CCCCC1,-70*,i,-17%[11.3 µM],-20%,?
Cc1ccc(CN2CCN(/N=C/C=C/c3ccccc3[N+](=O)[O-])CC2)cc1,-89*,i,-17%,-33%,?
COc1ccc(OC)c(NC(=O)CC2C(=O)NCCN2C(=O)Nc2cccc(Cl)c2)c1 (stereo unspecified),-66*,i,-28%,-30%,2%
O=C(Nc1ccccc1N1CCOCC1)c1ccc([N+](=O)[O-])o1,-1,?,-26%,-16%,-2%
Cn1nnnc1Sc1ncnc2scc(-c3ccc(F)cc3)c12,-68*,?,?,10µM*!,11µM*
CC(C)Oc1ccc(C(=O)/C=C2/C(=O)Nc3ccccc32)cc1,-100*,nt,?,-71%,?
COc1ccc(-n2c(-c3ccc(Br)cc3)c[n+]3c2CCc2ccccc2-3)cc1,-59*,i,?,-36%,?
CCOC(=O)C1(Cc2cccc(OC)c2)CCN(Cc2ccccc2)CC1,-26,i,-29%,-5%,-5%
O=C(N/N=C/c1ccncc1)c1cc2ccccc2o1,-52*,i,-5%,5%,6%
SMILES,IL1B secr inh,ATXN viability,ATXN2 expr inh,HepG2 tox,TGFb SMAD3 inh
Cc1ccc(S(=O)(=O)c2nc(S(=O)(=O)c3ccc(C)cc3)c(N3CCN(CCO)CC3)s2)cc1,-68*,i,-9%,-13%,-16%
O=C(O)c1ccccc1CSC1=NCCS1,7,i,nt,1%,-1%
O=C(CN1CCCCC1)Nc1cccc(Oc2ccccc2)c1,?,i,11%,-25%,-18%
Cc1cc(C)n(-c2nc(NCCCN(C)C)c3c4c(sc3n2)COC(C)(C)C4)n1,-62*,i,10%,-14%,-5%
O=C1c2ccccc2S(=O)(=O)N1Cc1nc2ccccc2s1,29,i,4µM*,-5%,-6%
Cc1cc(C)c(C#N)c(Sc2nc(C)c([N+](=O)[O-])c(C)c2C#N)n1,?,20µM*,22µM*,13µM*,?
CN(C)c1ccc(/C=C/c2c(Br)cnc3ccccc23)cc1,nt,nt,nt,-12%,1%
CCCC[C@@H]1CNC(=O)C(=O)N1CCc1cc(C(F)(F)F)cc(C(F)(F)F)c1,-5,?,-1%,-4%,?
COC(=O)c1ccc(CC2(C)C(=O)Nc3ccc(-c4cccc(C(F)(F)F)c4)cc32)o1 (stereo unspecified),-24,32µM*,?,22µM*,?
COc1ccccc1CNc1nc(NCc2cccs2)nc2ccsc12,-17,?,?,-34%,11µM*
NC(=O)C1CCN(S(=O)(=O)c2ccc(N3CCCCS3(=O)=O)cc2)CC1,nt,nt,nt,8%,14%
CCCOc1ccc(/C=N/NC(=O)CN(c2ccc(OCC)cc2)S(C)(=O)=O)cc1,-29,i,0%,-30%,?
Oc1ccc(Br)cc1-c1nc2cnccn2c1NC1CCCCC1,-70*,i,-26%,-26%,?
Cc1cccc(C(c2sc3nc(-c4ccco4)nn3c2O)N2CCOCC2)c1 (stereo unspecified),nt,i,-1%,4%,1%
COCCN1CCN(c2cc(-c3ccccc3)nc3cc(-c4cccc(F)c4)nn23)CC1,-79*,?,?,-35%,?
O=C(Nc1ccc(CN2CCOCC2)cc1)c1ccc(-c2ccc(Cl)cc2Cl)o1,-56*,i,?,-15%,?
CCOc1ccc(S(=O)(=O)Nc2ccc3c(c2)c(C(C)=O)c(C)n3S(=O)(=O)c2ccc(OCC)cc2)cc1,nt,nt,nt,-12%,11µM*
COc1ccc(CNC(=O)c2nn(-c3ccccc3C)nc2CO)cc1,nt,nt,nt,-21%,0%
Cn1c(=N)n(CC(=O)c2ccc(Br)cc2)c2ccccc21,nt,?,6%,-36%,5%

# High-throughput results (PubChem BioAssay)
